Source: PubChem BioAssay (The Scripps Research Institute Molecular Screening Center)
hcDAF12 agonist: H. contortus DAF-12 nuclear receptor activators, primary screen, cell-based, luminescence, HEK293, lit1-tk-luc reporter; HEK293 hcDAF-12 lit1-tk-luc reporter; 0% DMSO, 100% Δ7-dafachronic acid; activation, % at 6.8 µM; hit rate 1.4% among 370,000; AID 652067, 2013;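 active means activation above the mean of all tested compounds plus 3 SD, cut at about 5.5% in these data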
DAX1 inh-1: DAX1 (NR0B1) inhibitors, primary screen, cell-based, HEK293, Gal4-DAX1, luciferase luminescence; Nuclear receptor subfamily 0 group B member 1 (Homo sapiens), P51843; HEK293 Gal4-DAX1 luciferase reporter; inhibition, % at 6.75 µM; hit rate 0.99% among 340,000; AID 504766, 2011;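 active means inhibition above the mean over all tested compounds plus 3 SD, cut at about 4.2% in these data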;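 further: inhibition shows as a rise in luminescence from relieved DAX1 repression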
Target sequence (P51843 207-470 limits assumed): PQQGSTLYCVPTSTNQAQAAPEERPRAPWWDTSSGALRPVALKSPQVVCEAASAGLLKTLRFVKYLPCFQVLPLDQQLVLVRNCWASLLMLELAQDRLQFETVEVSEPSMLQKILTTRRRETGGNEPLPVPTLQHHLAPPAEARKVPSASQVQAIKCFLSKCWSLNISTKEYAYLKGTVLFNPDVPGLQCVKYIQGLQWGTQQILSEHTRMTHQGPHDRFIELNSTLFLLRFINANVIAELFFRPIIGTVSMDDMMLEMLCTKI
ssDAF12 agonist: S. stercoralis DAF-12 nuclear receptor activators, primary screen, cell-based, luminescence, HEK293, GRIP1 co-expression, lit1-tk-luc; Nuclear hormone receptor DAF-12 (Strongyloides stercoralis); HEK293 ssDAF-12/GRIP1 lit1-tk-luc reporter; % of 3 µM dafachronic acid response; activation, % at 6.8 µM; hit rate 1% among 370,000; AID 652126, 2013;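 active means activation above the mean over all tested compounds plus 3 SD, cut at about 0.9% in these data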
hgDAF12 agonist: H. glycines DAF-12 receptor agonists, primary screen, cell-based, luminescence, HEK293, GAL4 fusion, UAS-luciferase | Nuclear hormone receptor DAF-12 (Heterodera glycines), GAL4 fusion | HEK293 GAL4-hgDAF12 UAS-luciferase reporter, agonist luminescence; normalized to butyrate control | activation, % at 6.8 µM | hit rate 1.8% among 370,000 | AID 687014, 2013;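 active means activation above a cutoff set at the mean of all screened compounds plus 3 SD, cut at about 10% in these data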
DAX1 inh-2: DAX1 (NR0B1) inhibitors on StAR promoter, primary screen, cell-based, luminescence, SF-1 (NR5A1), full-length DAX-1; hit rate 1.1% among 370,000; inhibition, % at 6.8 µM; AID 652010, 2013; HEK293T StAR-luciferase reporter, SF-1/DAX-1 repression relief;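 active means inhibition above the mean over all tested compounds plus 3 SD, cut at about 3.6% in these data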;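 further: higher inhibition means more luminescence from relief of DAX-1 repression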
Hits are given with their value. This is a sample that favours compounds with a hit; in the whole collection about 4.1% have one here.

O=C(N/N=C/c1c(O)n(Cc2ccc(F)cc2)c(=O)[nH]c1=O)c1ccccc1 was read as hcDAF12 agonist inactive, DAX1 inh-1 6.6, ssDAF12 agonist inactive, hgDAF12 agonist 11 and DAX1 inh-2 inactive.
Screening COC(=O)CSC1=NN1c1cc(C)nc(N)n1 returned hcDAF12 agonist inactive, DAX1 inh-1 4.7, ssDAF12 agonist inactive, hgDAF12 agonist inactive and DAX1 inh-2 inactive.
For C=C1C(C)C2C(Cc3ccccc3)NC(=O)C23C(OC(C)=O)C=CC(C)(O)CC(C)CC=CC3C1O (stereo not given) the results were hcDAF12 agonist inactive, DAX1 inh-1 4.2, ssDAF12 agonist inactive, hgDAF12 agonist inactive and DAX1 inh-2 3.8.
Screening C[C@@H]1CNCCN1c1ccc(N2CC[C@@H](O)C2)c(C#N)c1 returned hcDAF12 agonist inactive, ssDAF12 agonist inactive, hgDAF12 agonist inactive and DAX1 inh-2 inactive.
Cc1nn(Cc2ccccc2)c(C)c1C=C1C(=O)NC(=S)NC1=O was read as hcDAF12 agonist 6.1, DAX1 inh-1 inactive, ssDAF12 agonist inactive, hgDAF12 agonist inactive and DAX1 inh-2 inactive.
Screening CN(C)c1ccc(CCN2CCOCC2)cc1 returned hcDAF12 agonist inactive, DAX1 inh-1 inactive, ssDAF12 agonist 1.2, hgDAF12 agonist 11 and DAX1 inh-2 inactive.
S=P1(Oc2ccccc2)Nc2ccccc2N1 was read as hcDAF12 agonist inactive, DAX1 inh-1 inactive, ssDAF12 agonist inactive, hgDAF12 agonist 12 and DAX1 inh-2 inactive.
For O=C(N/N=C/c1c(O)n(CCC2=CCCCC2)c(=S)[nH]c1=O)c1ccccc1 the results were hcDAF12 agonist inactive, DAX1 inh-1 inactive, ssDAF12 agonist inactive, hgDAF12 agonist 11 and DAX1 inh-2 inactive.
For COc1cccc(NC2=NCCS2)c1 the results were hcDAF12 agonist inactive, ssDAF12 agonist inactive, hgDAF12 agonist inactive and DAX1 inh-2 inactive.
For O=C(NC(CCC(O)CO)P(=O)(Oc1ccccc1)Oc1ccccc1)OCc1ccccc1 (stereo not given) the results were hcDAF12 agonist inactive, ssDAF12 agonist inactive, hgDAF12 agonist inactive and DAX1 inh-2 inactive.
For COc1cc2c(cc1/C=C/[N+](=O)[O-])OCO2 the results were hcDAF12 agonist inactive, DAX1 inh-1 inactive, ssDAF12 agonist inactive, hgDAF12 agonist inactive and DAX1 inh-2 inactive.
COC(=O)c1c2[n+](cc3cc(OC)c(OC)cc13)CCc1cc(OC)c(OC)cc1-2 was read as hcDAF12 agonist inactive, DAX1 inh-1 4.5, ssDAF12 agonist inactive, hgDAF12 agonist inactive and DAX1 inh-2 inactive.
Screening CC[C@]12CCN(CC3(O)CC3)C(Cc3ccc(O)cc31)C2(C)C returned hcDAF12 agonist inactive, ssDAF12 agonist inactive, hgDAF12 agonist inactive and DAX1 inh-2 inactive.
For COc1ccc2nc(-c3ccc(CN4CCC(n5c(=O)[nH]c6cc(Cl)ccc65)CC4)cc3)c(-c3ccccc3)nc2c1 the results were hcDAF12 agonist inactive, ssDAF12 agonist inactive, hgDAF12 agonist inactive and DAX1 inh-2 inactive.
COc1ccc2c(c1)CC1(CN2C)C(=O)NC(=O)N(c2ccc(F)cc2)C1=O (stereo not given) was read as hcDAF12 agonist 6.0, DAX1 inh-1 inactive, ssDAF12 agonist inactive, hgDAF12 agonist inactive and DAX1 inh-2 inactive.
COc1ccc(N2C(=O)NC(=O)/C(=C/c3cccc(OC(=O)c4cccs4)c3)C2=O)cc1Cl was read as hcDAF12 agonist 5.8, ssDAF12 agonist inactive, hgDAF12 agonist inactive and DAX1 inh-2 inactive.
O=C(NC1CCCCC1)N1Cc2cc(Br)ccc2-n2nncc2C1 was read as hcDAF12 agonist inactive, ssDAF12 agonist inactive, hgDAF12 agonist inactive and DAX1 inh-2 inactive.
`CC(c1ccccc1)n1cc(C(=O)NC2CCCC2)nn1` (stereo not given) gave hcDAF12 agonist inactive, ssDAF12 agonist inactive, hgDAF12 agonist inactive and DAX1 inh-2 inactive.
For O=C(CN1CCCCC1)c1cccc(Br)c1 the results were hcDAF12 agonist inactive, DAX1 inh-1 inactive, ssDAF12 agonist inactive, hgDAF12 agonist inactive and DAX1 inh-2 inactive.
`C[N+]1=C(N)NC2=C3CCCCC3ONC2C1` (stereo not given) gave hcDAF12 agonist inactive, ssDAF12 agonist inactive and hgDAF12 agonist inactive.
`CCOC(=O)CC(SP1(=S)OCC2(CC=CCC2)CO1)C(=O)OCC` (stereo not given) gave hcDAF12 agonist inactive, DAX1 inh-1 inactive, ssDAF12 agonist inactive, hgDAF12 agonist inactive and DAX1 inh-2 3.9.
For CN1C(=O)C(=Cc2ccccc2OCc2ccc(Cl)cc2)C(=O)N(C)C1=O the results were hcDAF12 agonist inactive, DAX1 inh-1 inactive, ssDAF12 agonist inactive, hgDAF12 agonist inactive and DAX1 inh-2 inactive.
`COc1ccc(Cc2cn(C)c(N)n2)cc1` gave hcDAF12 agonist inactive, ssDAF12 agonist inactive, hgDAF12 agonist inactive and DAX1 inh-2 inactive.
N#Cc1ccc2nc(-c3ccc(CN4CCC(n5nnc6ccccc65)CC4)cc3)c(-c3ccccc3)nc2c1 was read as hcDAF12 agonist inactive, ssDAF12 agonist inactive, hgDAF12 agonist inactive and DAX1 inh-2 inactive.
`Cc1ccc(OC(=O)N(C)C[C@@H]2OCc3ccccc3-c3c(n(C)c4ccccc34)C(=O)N([C@H](C)CO)C[C@H]2C)cc1` gave hcDAF12 agonist inactive, ssDAF12 agonist inactive, hgDAF12 agonist inactive and DAX1 inh-2 inactive.
Screening COc1ccc(OC)c(C(c2c(O)c3ccccc3oc2=O)c2c(C)n(C)n(-c3ccccc3)c2=O)c1 (stereo not given) returned hcDAF12 agonist inactive, DAX1 inh-1 6.6, ssDAF12 agonist inactive, hgDAF12 agonist inactive and DAX1 inh-2 inactive.
`CN1C(=O)c2ccccc2NC(=O)C1Cc1ccccc1` (stereo not given) gave hcDAF12 agonist inactive, DAX1 inh-1 4.9, ssDAF12 agonist inactive, hgDAF12 agonist inactive and DAX1 inh-2 inactive.
For C=C1C[C@]2(O)[C@@]3(C)CCC(=O)C(C)(C)C3=C(O)C(=O)[C@@]2(C)[C@@H]2C(=O)O[C@@](C)(C(=O)OC)C(=O)[C@@]12C the results were hcDAF12 agonist inactive, DAX1 inh-1 5.0, ssDAF12 agonist inactive, hgDAF12 agonist inactive and DAX1 inh-2 inactive.
Cc1c(C(c2ccccc2Cl)c2c(O)c3ccccc3oc2=O)c(=O)n(-c2ccccc2)n1C (stereo not given) was read as hcDAF12 agonist inactive, DAX1 inh-1 4.3, ssDAF12 agonist inactive, hgDAF12 agonist inactive and DAX1 inh-2 inactive.
For CN1C[C@H](O)[C@H]2C[C@@H]1c1ccccc1O2 the results were hcDAF12 agonist inactive, ssDAF12 agonist inactive, hgDAF12 agonist inactive and DAX1 inh-2 inactive.
